Source: PubChem BioAssay AID1159580 (chemical genetic matrix, 2015)
Hit rate of the full screen: of about 5,500 compounds, about 2,000 (36%) were called active. Inconclusive results (about 18%) are left out. Cut-off read from the data, not from the text of the source: active = normalized growth mostly below about 0.91 (no sharp cut-off); inconclusive = no clear call, values can overlap the other calls; inactive = mostly above about 0.92. Some of the results follow.

Experiment: chemical genetic growth profiling, strain panel (AID 1159580);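 note: tested at 20 µM; growth read once vehicle control cultures reached saturation at 30 °C; 1 = growth at the plate median or of vehicle wells; lower values mean less growth of the strain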
Conditions: S. cerevisiae deletion strains, growth OD

Measured: normalized growth

N[C@@H](Cn1oc(=O)[nH]c1=O)C(=O)O
inactive: locus YAL013W, strain DEP1, hits give low values 1.01 | locus YAL040C, strain CLN3, hits give low values 0.975 | locus YCL061C, strain MRC1 (second series), hits give low values 0.991 | locus YDR150W, strain NUM1, hits give low values 0.996 | locus YDR363W, strain ESC2, hits give low values 0.968 | locus YER002W, strain NOP16, hits give low values 0.979 | locus YGR078C, strain PAC10, hits give low values 0.979 | locus YMR263W, strain SAP30, hits give low values 1.01 | locus YMR307W, strain GAS1, hits give low values 1.02 | locus YNL153C, strain GIM3, hits give low values 0.996 | locus YNL175C, strain NOP13, hits give low values 0.99 | locus YNL197C, strain WHI3, hits give low values 0.972 | locus YNL224C, strain SQS1, hits give low values 0.989 | locus YOR083W, strain WHI5 (second series), hits give low values 0.961
